# Data as given in PubChem BioAssay (NCI).
# Compounds without any hit were thinned out: in the full panel of roughly 83,000, 20% have a hit.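 Testing used 96-well plates and a 48-hour single-concentration exposure. Example: -40 means 40% of the starting cells died.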 Values without a mark were called inactive. Activity calls are given as the source filed them. Rule for the calls: active = growth percent below 10; inactive = the rest.
# Tests used:
# Test in all cases: NCI-60 one-dose screen, 48 h (100 = growth as untreated, 0 = no growth, -100 = all killed)
# Conditions in all cases: 10 µM unless noted
# [1] = system: SR leukemia
# [2] = system: RPMI-8226 leukemia
# [3] = system: OVCAR-8 ovarian
# [4] = system: OVCAR-5 ovarian
# [5] = system: OVCAR-4 ovarian
# [6] = system: SK-OV-3 ovarian
# [7] = system: IGROV1 ovarian
# [8] = system: OVCAR-3 ovarian
# [9] = system: HS 578T breast
# [10] = system: NCI/ADR-RES ovarian
Compound,growth [1],growth [2],growth [3],growth [4],growth [5],growth [6],growth [7],growth [8],growth [9],growth [10]
CCCCNC(=O)CC1=C(C)/C(=C/c2[nH]c(-c3ccc[nH]3)cc2OC)N=C1C,-16.8% (active),39.2%,20.5%,50.2%,39.7%,51.7%,49.2%,24.4%,43.1%,30.1%
C=C1C(=O)O[C@H]2[C@H]1CC/C(COC(=O)/C=C\C(=O)NCc1ccc(Cn3c(=O)sn(CCI)c3=O)cc1)=C\CC[C@@]1(C)O[C@@H]21,2.49% (active),22.4%,58.3%,77.7%,48.3%,133%,3.61% (active),10.4%,89.3%,98%
N=C(N)c1ccc(-c2ccc(-c3ccccc3)o2)cc1,-29.3% (active),-36.7% (active),-59.3% (active),-10.9% (active),-4.49% (active),-18.3% (active),-25.7% (active),-38.4% (active),-18.1% (active),-5.17% (active)
O=C(OC(CO)C(=O)NC12CC3CC(CC(C3)C1)C2)c1ccc(Cl)cc1 (stereo not given),84.7%,98%,100%,96.3%,101%,107%,109%,115%,99.5%,107%
Nc1c(C(=O)Nc2ccccc2C(F)(F)F)sc2nc3c(cc12)CCC3,86.6%,110%,100%,103%,101%,87.7%,105%,113%,95.1%,101%
N#Cc1c(-c2ccccc2)cc(-c2ccc(Nc3nc(Nc4ccc(Cl)cc4)nc(Nc4ccc(Cl)cc4)n3)cc2)nc1N,-30.8% (active),-45.4% (active),32.6%,63.2%,-15.2% (active),110%,-8.08% (active),-54% (active),14.4%,53.2%
O=C(NCc1ccc(Cl)cc1Cl)C1CCC(=O)N1c1cccs1 (stereo not given),91.8%,95.5%,93.5%,91.2%,97.5%,89.6%,92.4%,108%,101%,83.9%
COC(=O)c1c2c(c(C)[n+]([O-])c1C)C(=O)C(NCc1cccc(OC)c1)=CC2=O,17.6%,33.1%,-4.96% (active),67.6%,-28.6% (active),89.6%,12.3%,-12.1% (active),82.7%,8.5% (active)
C=CC(=O)N1CCN(c2cccc(Oc3nccc(Nc4nnc(-c5ccc(Br)cc5)s4)n3)c2)CC1,29.9%,50.4%,66%,89.9%,88.9%,80.2%,55.9%,19.2%,67.5%,48.4%
Clc1cccc(Nc2ncnc3ccc(-c4cnc5[nH]ccc5c4)cc23)c1,60%,60%,68.2%,78.7%,85%,71.1%,25.1%,64.6%,81.4%,77%
Oc1ccc(Cl)cc1/C=N\NC(=S)N/N=C/c1cc(Cl)ccc1O,20.2%,29.8%,17.6%,69.7%,29.6%,58.6%,22.2%,12.7%,57.9%,14.7%
O=C(c1ccccc1)c1ccc(C2CCCCC2)cc1,107%,95.6%,97.8%,95.4%,95.2%,91.6%,100%,98.7%,103%,99.7%
C#CCOc1cccc(Nc2ncnc3ccc(NC(=O)C=C)cc23)c1,21.1%,35.7%,32.4%,52.6%,59.3%,-3.78% (active),-6.06% (active),19.2%,42.4%,36.1%
CCOC(=O)c1ccc2c(c1)nc(-c1ccccc1)n2C1CCCCC1,62.9%,63.7%,89.5%,117%,102%,36.7%,106%,108%,111%,105%
COc1cccc(/C=C2\COc3ccc(O)c(O)c3C2=O)c1,12.6%,-7.52% (active),10.7%,-2.7% (active),26.9%,86.2%,-31.1% (active),-28.3% (active),20.4%,2.6% (active)
CN(c1cc2ncc(=O)[nH]c2cc1NC(N)=NCc1ccc(Cl)cc1)C1CCCCC1,-22.7% (active),8.99% (active),70.4%,73.2%,72.7%,84.7%,61.6%,82.3%,64.2%,115%
COc1ccc(-c2nc3cc(C(=O)NCc4ccccc4)ccc3n2C2CCCCC2)cc1,43.8%,69.2%,93%,84.9%,80.4%,102%,105%,85.8%,76.3%,88.5%
O=C(Nc1cccc2ccccc12)NC1CC1,109%,105%,101%,110%,102%,97.1%,122%,114%,108%,111%
CSc1nnc(-c2cc3c([nH]c4ccccc43)c(-c3cccc(O)c3)n2)n1-c1ccccc1,21.7%,16.2%,47.1%,58.7%,43.7%,47.4%,49.9%,-0.418% (active),25.1%,56.6%
Cc1ccc(-c2nc(N3CCCNCC3)c3oc(-c4ccccc4)nc3n2)cc1,-42.3% (active),-49.1% (active),-44.1% (active),-87.3% (active),-62.6% (active),95.5%,-85.3% (active),-85.7% (active),-29.8% (active),-45.5% (active)
CS(=O)(=O)Nc1cc(-c2ccc3ncnc(Nc4ccc5c(cnn5Cc5ccc(F)cc5)c4)c3c2)cnc1Cl,34%,9.43% (active),67.9%,44.7%,71%,47.5%,-15.7% (active),9.71% (active),-9.56% (active),90%
O=C1/C(=C/c2cn(-c3ccccc3)nc2-c2ccccc2)SC(=S)N1C1CCCCC1,106%,114%,103%,108%,97.6%,108%,103%,117%,103%,102%
Cc1ccc(C(=O)c2ccc(CC(=O)N/N=C/c3ccccc3O)n2C)cc1,56.2%,81.4%,79%,92%,60.2%,90.4%,80.9%,80.3%,104%,69.4%
O=C1c2c(c3c4ccccc4[nH]c3c3ccc4ccccc4c23)C(=O)N1CCN1CCNCC1,-13.3% (active),-35% (active),34.5%,99.5%,12.9%,107%,58.1%,-47.5% (active),94.7%,25.9%
CN1C(=O)/C(=C\c2nc([P+](c3ccccc3)(c3ccccc3)c3ccccc3)c(N3CCOCC3)o2)SC1=S,13.3%,-21.1% (active),96.4%,96.7%,90.5%,108%,5.71% (active),100%,90.4%,90.5%
COC(=O)/C=C1/SC(=Nc2cccc(OC)c2)N(CCc2c[nH]c3ccc(O)cc23)C1=O,0.788% (active),16.2%,41.6%,83.3%,49.4%,101%,51.8%,40.3%,66.5%,58.8%
C=C1C(=O)O[C@H]2[C@H]1CC/C(COC(=O)C(=O)c1cn(C)c3ccc(Cl)cc13)=C\CC[C@@]1(C)O[C@@H]21,2.71% (active),-33.7% (active),-23.9% (active),-47.6% (active),-61.2% (active),-35.4% (active),-72.1% (active),-86.3% (active),-16.9% (active),-3.58% (active)
